Sampled rows, rich in hits. Any-hit rate of the full collection: about 0.44%.
EPAC1 antagonist = EPAC1 (human) antagonism. O95398. EPAC1 GEF assay, Rap1b-BODIPY-GDP exchange fluorescence. Potency, µM (series often up to 115 µM), without a hit: at the highest dose activity change, negative = inhibition, usual class: inhibitors. hit rate 0.14% among 360,000. AID 720709;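 also: plate controls were vehicle for no effect and positive control for full effect; nearly all actives have a fitted effect of over 50% in size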
Target sequence (O95398 whole entry, looked up): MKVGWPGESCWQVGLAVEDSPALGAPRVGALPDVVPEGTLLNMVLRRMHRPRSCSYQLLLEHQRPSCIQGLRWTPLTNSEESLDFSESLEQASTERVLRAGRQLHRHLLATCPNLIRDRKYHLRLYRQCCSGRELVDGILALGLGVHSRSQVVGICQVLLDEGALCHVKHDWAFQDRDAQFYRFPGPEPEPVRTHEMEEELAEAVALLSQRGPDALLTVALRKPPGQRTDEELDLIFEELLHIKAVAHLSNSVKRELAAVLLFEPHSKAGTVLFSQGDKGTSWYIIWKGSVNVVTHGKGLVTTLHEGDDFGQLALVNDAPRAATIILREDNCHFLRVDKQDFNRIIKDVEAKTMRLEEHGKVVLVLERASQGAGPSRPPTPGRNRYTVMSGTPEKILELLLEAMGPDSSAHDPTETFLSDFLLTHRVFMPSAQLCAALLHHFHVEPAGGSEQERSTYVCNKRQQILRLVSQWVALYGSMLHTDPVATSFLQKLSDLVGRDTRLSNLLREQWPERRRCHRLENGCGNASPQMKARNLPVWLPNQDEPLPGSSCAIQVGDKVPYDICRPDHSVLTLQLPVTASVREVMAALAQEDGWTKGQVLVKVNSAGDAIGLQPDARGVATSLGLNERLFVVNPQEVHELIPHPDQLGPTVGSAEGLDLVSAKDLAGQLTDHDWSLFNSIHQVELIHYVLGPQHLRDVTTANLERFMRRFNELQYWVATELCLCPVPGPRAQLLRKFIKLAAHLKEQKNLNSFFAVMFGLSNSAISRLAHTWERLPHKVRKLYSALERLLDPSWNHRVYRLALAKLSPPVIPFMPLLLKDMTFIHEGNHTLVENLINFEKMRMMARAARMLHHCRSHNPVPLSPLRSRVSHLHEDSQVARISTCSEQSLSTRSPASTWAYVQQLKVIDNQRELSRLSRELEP
USP2a block = blocks human ubiquitin-specific protease USP2a; O75604; USP2 core, Ub-CHOP2 coupled fluorogenic reporter, 485/531; Potency, µM (series often up to 38.3 µM), for inactives: at the highest dose activity change, negative = inhibition, usual class: inhibitors; hit rate 0.01% among 330,000;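 also: plate controls were DMSO wells for no effect and full inhibition by NEM control for full effect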
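Deubiquitinase activity read as fluorescence (485/531 nm) after Ub-CHOP2 cleavage activates the enterokinase reporter on its substrate; USP2 core 10nM, Ub-CHOP2 and substrate 25nM each, 30min compound preincubation then 60min RT; data normalized to NEM, curves fitted.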
EPAC2 antag = blocks human EPAC2 exchange factor. Q8WZA2. EPAC2 GEF exchange of Rap1B-BODIPY-GDP, fluorescence. Potency, µM (doses to about 114 µM), for the others: top-dose activity, negative = inhibition, most hits filed as inhibitors. hit rate 0.18% among 360,000; also: % is scaled to controls: 0 for no effect and ±100 for the full control effect; nearly all actives have a fitted effect of over 45% in size
USP1 inh = USP1/UAF1 (human) deubiquitinase inhibition | O94782 | recombinant USP1/UAF1, Ub-Rhodamine cleavage fluorescence | Potency, µM (highest dose often 57.1 µM), for the others: at the top dose activity change, negative = inhibition, hits mostly inhibitors | hit rate 0.23% among 390,000; also: % is scaled to controls: 0 for no effect and ±100 for the full control effect; nearly all actives have a fitted effect of over 60% in size
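USP1/UAF1 complex at 1 nM was preincubated with compound for 15 min at room temperature, then Ub-Rho substrate (150nM final) was added. Fluorescence (480/540 nm) was read kinetically, 6 reads every 60 seconds.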
EPAC2 agonist = activates human EPAC2 exchange factor; hit rate 0.079% among 360,000; Q8WZA2; AID 720711; Potency, µM (highest dose often 154 µM), inactives show at the highest dose activation, most hits filed as activators; EPAC2 activation, biochemical qHTS; response scale: 100% = 6.5 mM cAMP response; also: nearly all actives have a fitted effect of over 50% in size
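Compounds were titrated in qHTS against a Rap1B-BODIPY-GDP (250 nM) complex with EPAC2 (100 nM) and GDP (50 uM). BODIPY-GDP release tracked at 480/540 nm over 30 min at room temperature, normalized to 6.5 mM cAMP.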
EPAC1 ag = agonists of human EPAC1; Potency, µM (titrated, usually from 154 µM), for the others: at the highest dose activation, usual class: activators; hit rate 0.073% among 360,000; O95398; EPAC1 agonist qHTS, biochemical assay; response scale: 100% = response to 6.5 mM cAMP; also: nearly all actives have a fitted effect of over 60% in size
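Normalized to 6.5 mM cAMP, activity reflects EPAC1-catalysed release of BODIPY-GDP from Rap1B, followed kinetically over 30 min at 480 nm excitation, 540 nm emission. Reaction contained 100 nM EPAC1, 250 nM Rap1B-BODIPY-GDP, 50 uM GDP.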
The depositor's hits bear a star; ? = inconclusive; · = no result given. Calls follow the shape of the dose curve; as a rule, active = well fitted curve in the direction sought with a large enough effect; inconclusive = small, poorly fitted or top-dose-only effect, or another doubt; inactive = no such curve, though single readings can be large; an effect the other way counts as inactive or inconclusive. Potency is read from the fitted curve at half-maximal effect.

SMILES	EPAC1 antagonist	USP2a block	EPAC2 antag	USP1 inh	EPAC2 agonist	EPAC1 ag
COC(=O)c1ccccc1NC1=C/C(=N\S(=O)(=O)c2cccs2)c2ccccc2C1=O	-1.5%	1.3%	3.5%	3.98µM*	7.9%	-1.4%
COc1cccc(/C=C2\SC(=S)NC2=O)c1OS(=O)(=O)c1ccc(NC(C)=O)cc1	79.4µM*	2.1%	2.7%	-19.3%	1.2%	-9.4%
N#C/C(=C\c1ccc(N2CCOCC2)o1)C(=O)NCCc1ccccc1	-5.6%	?	-10.3%	?	14.2%	19.3%
CC(=O)Oc1c(Sc2ccccc2[N+](=O)[O-])c(C)nn1C(C)(C)C	?	-1.0%	50.1µM*	-21.0%	8.2%	9.6%
Cc1ccc(O)c(CNc2ccc(S(=O)(=O)Nc3nccs3)cc2)c1	-14.6%	7.0%	22.4µM*	-15.7%	1.8%	3.3%
O=C1N/C(=C\c2ccc(O)cc2)C(=O)c2ccccc21	-5.8%	-0.8%	-7.8%	28.2µM*	5.3%	11.8%
COc1ccc(-c2nc3scc(CCNS(=O)(=O)c4ccc(F)c(C(F)(F)F)c4)n3n2)cc1OC	·	·	·	-30.9%	·	·
CCOC(=O)c1c(NC(=O)c2cc(OCC)c(OCC)c(OCC)c2)sc2c1CCCCC2	·	·	·	-17.5%	·	·
COc1ccc(C2N(c3ccc(Cl)cc3)N=C(C(C)=O)N(C)N2C(C)=O)cc1 (stereo not given)	6.3%	-0.8%	20µM*	-9.3%	12.7%	5.3%
CCOC(=O)C1=C(C)N=c2s/c(=C\c3cccn3C)c(=O)n2C1c1cccc(OC)c1OC (stereo not given)	3.5%	-0.4%	16.6%	-16.4%	112µM*	22.4%
CCOc1ccc(NC(=O)c2cc3c(n(-c4ccc(OC)cc4)c2=O)CC(C)(C)CC3=O)cc1	·	·	·	-12.9%	·	·
Cc1cc2ccccc2c(=O)[nH]1	2.7%	5.7%	-0.1%	-6.4%	3.4%	1.4%
CCc1nc2c(OCc3ccc(C#N)cc3)cccn2c1N(C)C(=O)c1ccc(C)cc1	21.0%	·	?	·	5.9%	7.6%
O=C(CSc1nccn1Cc1ccccc1)NCc1ccccc1Cl	·	·	·	-29.5%	·	·
Cc1cc(NC(=O)CN2C(=O)c3cccnc3Sc3ccccc32)ccc1Br	·	·	·	-17.8%	·	·
COc1ccc(C(=O)COC(=O)c2cc(-c3cccs3)nc3ccccc23)cc1	·	·	·	-20.6%	·	·
CC1=NOC(=O)/C1=C\c1ccc(-c2cc(Cl)ccc2Cl)o1	-11.7%	3.2%	79.4µM*	-6.3%	1.3%	3.1%
CC1CCN(c2ccc3c(c2)S(=O)(=O)c2ccccc2C3=O)CC1	40.0%	·	10.9%	?	27.9%	89.1µM*
COc1cc(/C=C2\SC(=S)NC2=O)ccc1OS(=O)(=O)c1ccccc1	·	-5.4%	·	·	·	·
COc1ccc(Br)cc1CN1C(=O)c2ccccc2C1C(=O)NC1CCCCCC1 (stereo not given)	·	·	·	-18.3%	·	·
O=C(Nc1cc(S(=O)(=O)N2CCCCC2)ccc1Cl)c1ccccc1NS(=O)(=O)c1ccc(F)cc1	50.1µM*	-7.5%	-17.3%	-17.1%	-10.2%	-0.4%
COc1cc(CCc2ccccc2)c(C(=O)O)c(O)c1CC=C(C)C	?	·	35.5µM*	-20.3%	-19.9%	-17.4%
CCN(CC)c1ccc(/C=C/C(=O)c2ccc(Br)cc2)cc1	313.1%	?	364.0%	28.2µM*	100µM*	100µM*
O=c1[nH]c(Nc2ccc(F)cc2)cc2ccccc12	?	0.4%	?	12.6µM*	18.6%	0.4%
O=C(O)c1cc(N2N=C(C(F)(F)F)/C(=C/C=C/c3ccco3)C2=O)ccc1Cl	35.5µM*	10µM*	?	28.2µM*	13.9%	-0.5%
SMILES	EPAC1 antagonist	USP2a block	EPAC2 antag	USP1 inh	EPAC2 agonist	EPAC1 ag
CC(C)(C)OC(=O)N1CCC(c2c(C(=O)NCCN3CCCC3)cnn2-c2ccc(Cl)cc2)CC1	·	·	·	-18.1%	·	·
Cc1ccc2nc(/C(C#N)=C\c3ccc([N+](=O)[O-])o3)[nH]c2c1	10.4%	2.9%	19.3%	-23.3%	3.0%	-7.3%
O=[N+]([O-])c1ccc(C=Nc2ccc(Cl)c([N+](=O)[O-])c2)s1	·	9.2%	·	·	·	·
CC(C)OC1(c2ccccc2)OC(=O)c2ccccc21 (stereo not given)	-15.8%	10.5%	35.5µM*	-25.9%	-11.0%	-4.0%
N#C/C(=C\c1ccc(F)cc1)C(=O)NCC1CCCO1 (stereo not given)	·	·	·	6.5%	·	·
Cc1ccc(S(=O)(=O)N2CCN(C(=O)/C=C/c3ccco3)CC2)cc1	-2.2%	0.2%	0.6%	-2.4%	7.1%	8.9%
COc1cc2cc(Oc3ccc4ccc(=O)oc4c3)c(=O)oc2cc1O	50.1µM*	-3.0%	9.8%	4.5%	0.9%	79.4µM*
CCCCNC1=CC(=O)C(=O)c2ccccc21	?	-1.2%	-0.5%	25.1µM*	8.1%	8.9%
CC(C)c1ccc(NC(=O)Cn2c(=O)n(CC3CCC(C(=O)NCCc4ccccc4)CC3)c(=O)c3ccccc32)cc1 (stereo not given)	·	·	·	-26.4%	·	·
O=C1S/C(=C/c2ccccc2)C(=O)N1CC(O)Cn1c2ccccc2c2ccccc21 (stereo not given)	-3.6%	2.1%	6.0%	-22.3%	1.4%	-3.1%
COc1ccc(CCN2C(=O)c3oc4ccc(F)cc4c(=O)c3C2c2ccc(C(C)(C)C)cc2)cc1 (stereo not given)	·	·	·	-23.4%	·	·
COc1cccc(NC(=O)CN(C)C(=O)CNC(=O)c2ccc(Oc3ccccc3)cc2)c1	1.1%	1.0%	4.5%	-21.3%	10.2%	63.1µM*
O=C(O)c1ccc(N/N=C/c2c(F)cccc2Cl)cc1	11.5%	0.6%	39.8µM*	-22.4%	-7.2%	-6.6%
Fc1ccc(C2=Nc3cccc4cccc(c34)N2)cc1	-8.3%	-0.3%	-13.1%	-11.4%	10.2%	5.6%
NC(=O)c1ccc(N=Cc2ccc([N+](=O)[O-])s2)cc1	16.0%	2.8%	-13.8%	10µM*	8.5%	8.7%
COc1ccc(-c2noc(CSc3nnc(Cc4ccccc4)n3-c3ccccc3)n2)cc1OC	·	·	·	-7.3%	·	·
